Sampled rows, rich in hits. Any-hit rate of the full collection: about 19%.
HT1080 IDH1KD tx – HT-1080 IDH1 knockdown cell toxicity (counter line) | Potency, µM (highest dose often 46.1 µM), actives largely listed as cytotoxic | actives 2% (n = 360,000) | HT-1080 IDH1 knockdown viability, ATP luminescence, 48 h | AID 686971
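Luminescent ATP read-out (CellTiter-Glo, 10 min at room temperature) after 48 h compound exposure at 37 °C gave viability of IDH1-knockdown HT-1080 cells. Activity was normalised to DMSO and cell-free wells, then fitted as concentration-response curves.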
TDP1 cell noCPT – qHTS for Inhibitors of human tyrosyl-DNA phosphodiesterase 1 (TDP1): qHTS in cells in absence of CPT. DT40 Tdp1-/- hTDP1 cells, no CPT, ATP luminescence, 48 h. Potency, µM (doses to about 46.2 µM), most hits filed as inhibitors. actives 15% (n = 420,000). AID 686978, 2013; further: nearly all actives have a fitted effect of over 55% in size
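Growth kinetics read by CellTiter-Glo luminescence after ≥48 hr at 37 °C. Cells: DT40 Tdp1-/- stably carrying human TDP1, 400 per well, compound exposure in the absence of CPT (DMSO vehicle).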
TDP1 cell CPT – DT40-hTDP1 cell growth loss with CPT | chicken DT40 Tdp1-/-;hTDP1 cells + 20 nM CPT, ATP luminescence, 48 h | Potency, µM (doses to about 46.2 µM), most hits filed as inhibitors | actives 12% (n = 420,000) | AID 686979; further: nearly all actives have a fitted effect of over 55% in size
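Cell growth measured by CellTiter-Glo luminescence after a minimum 48 h, 37 C compound exposure with 20 nM CPT in Tdp1-knockout DT40 cells stably expressing hTDP1, seeded 400/well; qHTS titration format.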
IL-1B inflam inh – inhibitors of inflammasome signaling (IL-1 beta secretion). actives 4.7% (n = 360,000). activity change, % at 57.5 µM. AID 743279. THP-1 LPS/ATP IL-1B secretion, AlphaLISA, 16 h; hits give low values; in the data active means activity change below about -50%; inconclusive means mostly about -30% to -49%
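Secreted IL-1B measured by AlphaLISA bead assay after 16 h compound exposure of THP-1 cells; compounds (final up to 57.5 uM) added 1 h before LPS (250 ng/mL) and ATP (1.25 mM) stimulation; lower signal means less secretion.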
HT1080NT lethal – kills 2HG-producing HT-1080-NT fibrosarcoma cells; HT-1080-NT fibrosarcoma viability, CellTiter-Glo ATP luminescence, 48 h; Potency, µM (highest dose often 46.1 µM), usual class: cytotoxic; actives 1.6% (n = 360,000); AID 686970;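 further: NT is the 2HG producing partner of a matched IDH1 knockdown line; nearly all actives have a fitted effect of over 55% in size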
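Fibrosarcoma NT cells, 750 per well in 5% FBS RPMI, were exposed to compound for 48 hours. Viability: CellTiter-Glo luminescence.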
Numbers stand for hits; n = inactive; u = inconclusive; x = no result shown; [ ] = another dose, or the depositor's remark. Unless noted, the call rests on the fitted dose curve; in most records, active means well fitted curve in the direction sought with a large enough effect; inconclusive means small, poorly fitted or top-dose-only effect, or another doubt; inactive means no such curve, though single readings can be large; an effect the other way counts as inactive or inconclusive.

SMILES	HT1080 IDH1KD tx	TDP1 cell noCPT	TDP1 cell CPT	IL-1B inflam inh	HT1080NT lethal
COc1ccc(Cl)cc1NC(=O)CN(c1cccc(C)c1C)S(=O)(=O)c1ccccc1	x	23.1µM	23.1µM	x	x
CC1(C)CCC(=O)N2CC[C@H]3C[C@H](OC(=O)Nc4ccccc4)C[C@@H]1[C@H]32	n	u	16µM	n	n
C#CCn1cc(/C=N/Nc2nc3ccccc3[nH]2)c2ccccc21	u	u	u	-92	16µM
CC(C)OC(=O)CSc1nc(N)c(C#N)c(-c2cccs2)c1C#N	n	u	u	n	u
COC(=O)COc1ccc(/C=N/NC(=O)CN(c2ccccc2OC)S(=O)(=O)c2ccccc2)cc1	n	u	u	-96	n
O=C(COc1c(Br)cc(Br)c2cccnc12)N1CCCCC1	n	u	n	n	n
O=C(CSc1ccc(Cl)cc1)Nc1cccc(-c2nc3ccccc3[nH]2)c1	u	10µM	9.2µM	n	n
O=C1NC2(CCN(Cc3ccccc3)CC2)Oc2ccccc21	n	n	n	n	n
COC(=O)c1cc2oc3ccccc3c2n1Cc1cccc(C)c1	x	u	n	x	x
COCC(=O)Nc1ccc(OCc2ccccc2)cc1	n	n	n	n	n
Cc1ccc(-n2nc3cc(C)c(N)cc3n2)cc1	n	n	n	n	n
O=C(c1ccc(OC2CCN(Cc3ccccc3C(F)(F)F)CC2)cc1)N1CCCCC1	u	u	u	-85	n
CCOC(=O)c1c(C)n(C)c2ccc(OCCN(C)C)cc12	n	n	n	u	n
Cc1nc(C)c(C(=O)N2CCCC(C(=O)c3ccc4ccccc4c3)C2)s1 (stereo unspecified)	n	33µM	u	n	n
S=C(NCc1ccccc1)Nc1ccc2cn[nH]c2c1	n	n	n	n	n
O=C(NCCCCCCNC(=O)c1cccs1)c1cccs1	n	u	n	n	n
Nc1nc(CN2CCCCCC2)nc(Nc2ccccc2)n1	n	n	n	n	n
COc1ccc(NC(=O)c2ccc(-c3c(C)noc3C)c3ccoc23)cc1	n	u	u	n	n
CCN(CC)Cc1c(O)ccc2c(=O)c(-c3ccc4c(c3)OCCO4)coc12	n	10µM	3.3µM	n	n
Cc1ccc(-c2csc(NC(=O)c3c(C)noc3C)n2)cc1C	n	13µM	18µM	n	n
C#Cc1ccc(CN2CCC(C(=O)Nc3ccc(Oc4ccccc4)nc3)CC2)cc1	u	u	14.6µM	u	n
CCCN(CCC)c1nc(NC2CCN(C(=O)OCC)CC2)nc(OC)n1	u	20.6µM	16.4µM	n	u
Cc1ccc(SC(C)C(=O)N2CCC(C(N)=O)CC2)cc1 (stereo unspecified)	n	n	n	n	n
CCCCc1c(-c2ccccc2OC)ncn1CCc1ccccc1	21µM	u	21µM	n	18µM
CCOC(=O)Cc1csc(NS(=O)(=O)c2ccc(F)cc2)n1	n	u	u	n	n
SMILES	HT1080 IDH1KD tx	TDP1 cell noCPT	TDP1 cell CPT	IL-1B inflam inh	HT1080NT lethal
O=C(c1ccco1)N1CCC2(CC1)CCN(c1ccc(-c3ccccc3)cc1)CC2	x	n	n	x	x
Cc1nonc1CN(C)C(=O)c1ccc(OC2CCN(C(=O)c3cccnc3)CC2)cc1	n	n	n	n	n
Cc1cccc(NC(=O)C2=C(O)c3ccccc3N(C)S2(=O)=O)c1	n	15µM	u	n	n
CC(=O)NC12CC3CC(C1)CC(C(=O)N1CCN(S(=O)(=O)c4cccc(C(F)(F)F)c4)CC1)(C3)C2	n	u	7.3µM	n	n
CCCCCC(=O)Nc1cccc(C2=NOC3(C2)C[C@H](C(N)=O)N(C(=O)COc2ccc(Cl)cc2)C3)c1 (stereo partly specified)	n	u	u	u	n
Cc1ccc(S(=O)(=O)Nc2cc3c4c(c2)CCC(=O)N4CCC3)cc1	n	21µM	u	n	n
NC(=S)N/N=C/c1cccc(O)c1O	n	0.92µM	0.58µM	n	n
CC1C2C(c3ccccc3)N(C)C(=O)N(C)C2N(C)C(=O)N1C (stereo unspecified)	n	n	n	n	n
O=c1c(=Nc2ccccc2O)c(=O)c2ccccc12	u	12µM	7.3µM	n	n
Cc1nnc(SCC(=O)NNC(=O)COc2ccc(Cl)cc2)n1C	n	n	n	n	n
Cc1ccc(NC(=O)CSc2ncnc3ccccc23)cc1S(=O)(=O)N1CCCCC1	u	u	25.9µM	-95.5	n
CCCc1nc2ccc(NC(C)=O)cc2c(=O)n1Cc1ccccc1Cl	n	u	u	u	n
COC(=O)[C@]1(CC(C)C)N[C@H](c2ccc(-c3ccccc3)cc2)[C@@H]2C(=O)N(C)C(=O)[C@@H]21	n	u	u	n	u
CNCCC1Sc2ccccc2Oc2ccccc21 (stereo unspecified)	n	u	u	n	n
CC(c1ccccc1)N1CCn2c(nc3cc(NC(=O)c4cccs4)ccc32)C1 (stereo unspecified)	n[9.24 µM]	u	26µM	x	u
Cc1ccc2nc(CCl)[n+]([O-])c(-c3ccccc3)c2c1	n	16µM	26µM	u	n
CC(C)Cn1cnc2c1c(=O)n(CC(=O)NC(=O)NC(C)(C)C)c(=O)n2Cc1ccccc1	n	n	n	n	n
Nc1c(N(CCC2=CCCCC2)C(=O)c2ccccc2F)c(=O)[nH]c(=O)n1Cc1ccccc1	n	n	u	n	n[9.24 µM]
COc1ccc(NC(=O)c2c(NCc3ccc(C)o3)sc3c2CCC(C)C3)cc1 (stereo unspecified)	x	9.2µM	23µM	x	x
CC1CN(CCCCOc2cccc(Oc3ccccc3)c2)CC(C)O1 (stereo unspecified)	n	u	u	-67	n
COc1ccc(NC(=O)C2CC(=O)OC2(C)C)cc1 (stereo unspecified)	n	n	n	n	n
COc1cc(CN2CCN(C(O)(c3ccccc3)c3ccccc3)CC2)cc(OC)c1OC	n	14.6µM	u	-69.3	n
COc1ccc(CNc2nc(NCc3ccc(OC)c(OC)c3)n(C(=O)c3cccs3)n2)cc1OC	u	15µM	16µM	u	u
COc1ccc(NC(=O)CSc2ccccn2)cc1OC	n	n	n	n	n
COC(=O)C(CCSC)NS(=O)(=O)c1ccc(Cl)cc1 (stereo unspecified)	n	n	n	n	n
COc1cc(/C=N/Nc2nc(Nc3ccccc3)nc(-n3nc(C)cc3C)n2)cc(OC)c1OC	15µM	18µM	23µM	-64	u
COc1cc(OC)c(/C=C/c2ccc3ccccc3n2)c(OC)c1	x	0.1µM	0.1µM	x	x
C=C1C=C(C(F)F)n2ncc(C(=O)Nc3ccc(N(CC)CC)cc3)c2N1	x	n	n	x	x
